Several values for one entry are separate records, joined by “and”; a condition that tells them apart may be missing. Identical values can stand only once. Compounds without any hit were thinned out: in the full panel of roughly 83,000, 20% have a hit.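 Compound tested at a single concentration for 48 hours in 96-well plates; a percent growth value below 10 was scored as active.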 Activity calls are given as the source filed them.
system: TK-10 renal; test: NCI-60 one-dose screen, 48 h (100 = growth as untreated, 0 = no growth, -100 = all killed); conditions: 10 µM unless noted

| Compound | growth |
| --- | --- |
| CC1=CC[C@@H]2[C@@H](CC[C@@]2(C)O)C(C)(C)[C@H]1CC[C@@H]1[C@@]2(C)CCC(=O)C(C)(C)O[C@@H]2CC[C@]1(C)O | 10.2% [100 µM] (inactive) and -99.3% [100 µM] (active) |
| COc1ccc(Nc2nc3ccc(C(F)(F)F)cc3nc2C(=O)O)cc1 | -10.5% [100 µM] (active) and -93.8% [100 µM] (active) |
| CC1(C)CCC[C@]2(C)[C@@H](C=O)C(C=O)=CC[C@@H]12 | -6.19% [100 µM] (active) and -33.3% [100 µM] (active) |
| N=C1C(=N)c2ccccc2-c2ccccc21 | 51.2% [100 µM] (inactive) and 3.24% [100 µM] (active) |
| COc1ccc2c(c1)C(OC)C1c3c(cc4c(c3-2)OCO4)CCN1C (centres undefined) | -18.2% [100 µM] (active) and -91.5% [100 µM] (active) |
| O=C(/C=C/c1ccccc1)CCC1C(=O)c2ccccc2C1=O | 105% [100 µM] (inactive) and 77.6% [100 µM] (inactive) |
| C=C(C)C1CC2(C)C(C)CC(O)CC2C(OC(=O)C=C(C)C)C1O (centres undefined) | 17.2% [100 µM] (inactive) and 48.8% [100 µM] (inactive) |
| On1c(-c2ccccc2)nc2ccccc2c1=S | 1.71% [100 µM] (active) and -38.8% [100 µM] (active) |
| CCOc1ccc(NC(=O)/C(=N\N)C(C(=O)OC)c2nc3ccc(Cl)cc3[nH]c2=O)cc1 (centres undefined) | 128% [100 µM] (inactive) and 85.6% [100 µM] (inactive) |
| C=C1C(=O)OC2CC1C(OC(=O)/C=C/c1ccccc1)C/C(C)=C/CC/C(C)=C/CCC2(C)O (centres undefined) | -99.2% [100 µM] (active) and -83.5% [100 µM] (active) |
| CN1CCc2cc3c(c4c2C1C(O)c1ccccc1-4)OCO3 (centres undefined) | 9.4% [100 µM] (active) and -86.5% [100 µM] (active) |
| O=C(CCc1ccccc1)ON1C(=S)NC(c2ccccc2)(c2ccccc2)C1=S | -6.92% [100 µM] (active) and -21.7% [100 µM] (active) |
| Cc1ccc(/C=N/Nc2cc(C)c3cccc(C)c3n2)s1 | -67.1% [100 µM] (active) and -100% [100 µM] (active) |
| COc1ccc(OC)c(Cc2cnc3nc(N)nc(N)c3c2C)c1 | 27.5% [100 µM] (inactive) and -100% [100 µM] (active) |

From PubChem BioAssay (NCI)
